Screening results (PubChem)
GALR2 blocker = blocks the human galanin receptor 2; O43603; AID 828; GALR2-expressing cells, antagonist mode; inhibition, % at 4 µM; 0.39% of 140,000 active;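 also: cells stimulated with galanin 1-16 at roughly its EC80; 0% = agonist challenge control and 100% = basal control without agonist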
S1P2 antag = blocks the human S1P2 receptor. O95136. cell-based S1P2 antagonist assay, inhibition at 5 uM. inhibition, % at 5 µM. 0.21% of 97,000 active; in the data active = inhibition above about 45%;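 also: CRE beta-lactamase reporter cells expressing human S1P2 stimulated with S1P; 0% = agonist at EC80 alone and 100% = agonist plus reference antagonist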
CD11b adhes enh = increases human CD11b/CD18 adhesion to fibrinogen; activation, % at 10 µM; P05107+P11215; K562 CD11b/CD18 adhesion to fibrinogen, ATPlite luminescence; 0.07% of 93,000 active; AID 1499;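 active = 10 µM primary screen giving 50% or more activity, confirmed by 40% or more on retest at that dose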
GALR2 ag = activates the human galanin receptor 2. O43603. GALR2-expressing cells, agonist activation read-out. activation, % (test concentration not listed). 0.48% of 140,000 active; in the data active = activation above about 5%, passing the limit was not always enough;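 also: 0% = vehicle buffer wells and 100% = reference agonist at full effect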
S1P2 agonist = activates the human S1P2 receptor. O95136. S1P2-expressing cell line, agonist reporter read-out. activation, % at 4.5 µM. 0.46% of 97,000 active; in the data active = activation above about 16%;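 also: 0% = vehicle low control and 100% = maximal reference agonist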
Mac1 fbg inh = blocks human CD11b/CD18 adhesion to fibrinogen | K562 CD11b/CD18 adhesion to fibrinogen, ATPlite luminescence; Mn2+ added to activate the integrin | inhibition, % at 10 µM | 0.54% of 93,000 active | P05107+P11215;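 active = primary inhibition of 50% or more at 10 µM, then 40% or more on retest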
GALR2 ant conf = confirmation of human galanin receptor 2 (GALR2) antagonists; shares compounds with GALR2 blocker; GALR2-expressing cells, antagonist mode, inhibition; inhibition, % at 4 µM; 60% of 480 active; AID 866;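 also: cells stimulated with galanin at about its EC80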
BLA inhib ctr = inhibits beta-lactamase reporter in GALR2 antagonist counterscreen; shares compounds with GALR2 blocker; CHO NFAT-BLA reporter, beta-lactamase FRET, thapsigargin-stimulated; inhibition, % at 4.2 µM; 36% of 480 active; AID 867;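 active = inhibition above the mean inhibition across tested compounds plus 3 SD, cut at about 27% in these data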;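 also: 0% = 500 nM thapsigargin stimulated wells and 100% = unstimulated BSA only wells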
Numbers without * were called inactive; / = no result shown. Hits are enriched below; roughly 1.5% of the tested compounds scored in any of these assays. Rule as the data show it, unless noted: active = inhibition above about 27%; inactive = the rest.

SMILES | GALR2 blocker | S1P2 antag | CD11b adhes enh | GALR2 ag | S1P2 agonist | Mac1 fbg inh | GALR2 ant conf | BLA inhib ctr
Cc1nc2c(=O)n(C)c(=O)nc-2n(C)n1 | 100.1* | 95.9* | / | 4.6 | 10.4 | / | 100.2* | 100.4*
CC(Cc1ccccc1)[n+]1cc(/N=C(\[O-])N(C)C)on1 (stereo not drawn) | 5.4 | 0.7 | -1.4 | -3.2 | -3.4 | 0.9 | / | /
O=C(c1ccccc1)C(CN1CCCC1)c1ccccc1 (stereo not drawn) | 29.9* | / | / | 0.8 | / | / | 28.9* | 25.3
Cc1cccc(OP(=O)(NCc2ccccc2)Oc2cccc(C)c2)c1 | -8.2 | / | 5.5 | -0.3 | / | 36.9 | / | /
COc1ccc(CCNC(C)CCc2ccc(OC)cc2)cc1 (stereo not drawn) | -7.5 | 0.9 | -0.6 | -1.6 | -3.8 | -14.0 | / | /
CC1CCC/C=C/C2CC(O)CC2C(O)/C=C/C(=O)O1 (stereo not drawn) | 45.6* | 4.2 | -0.7 | -0.6 | -0.9 | -30.3 | 62.1* | 18.4
